Records with an inconclusive call do not appear. Unmarked numbers belong to inactive results. The call rests on the fitted dose curve; in most records, active means well fitted curve in the direction sought with a large enough effect; inconclusive means small, poorly fitted or top-dose-only effect, or another doubt; inactive means no such curve, though single readings can be large or run the other way.
Each compound was assayed against Polyunsaturated fatty acid lipoxygenase ALOX15 (Homo sapiens) (UniProt P16050) (assay: Counterscreen qHTS for inhibitors of human arachidonate 12S-lipoxygenase (ALOX12): ALOX15 Assay). Settings: purified ALOX15 enzyme activity; series mostly up to 110 µM; activity change, negative = inhibition: at the top concentration.
Sequence of Polyunsaturated fatty acid lipoxygenase ALOX15 (Homo sapiens) (P16050 whole entry, looked up): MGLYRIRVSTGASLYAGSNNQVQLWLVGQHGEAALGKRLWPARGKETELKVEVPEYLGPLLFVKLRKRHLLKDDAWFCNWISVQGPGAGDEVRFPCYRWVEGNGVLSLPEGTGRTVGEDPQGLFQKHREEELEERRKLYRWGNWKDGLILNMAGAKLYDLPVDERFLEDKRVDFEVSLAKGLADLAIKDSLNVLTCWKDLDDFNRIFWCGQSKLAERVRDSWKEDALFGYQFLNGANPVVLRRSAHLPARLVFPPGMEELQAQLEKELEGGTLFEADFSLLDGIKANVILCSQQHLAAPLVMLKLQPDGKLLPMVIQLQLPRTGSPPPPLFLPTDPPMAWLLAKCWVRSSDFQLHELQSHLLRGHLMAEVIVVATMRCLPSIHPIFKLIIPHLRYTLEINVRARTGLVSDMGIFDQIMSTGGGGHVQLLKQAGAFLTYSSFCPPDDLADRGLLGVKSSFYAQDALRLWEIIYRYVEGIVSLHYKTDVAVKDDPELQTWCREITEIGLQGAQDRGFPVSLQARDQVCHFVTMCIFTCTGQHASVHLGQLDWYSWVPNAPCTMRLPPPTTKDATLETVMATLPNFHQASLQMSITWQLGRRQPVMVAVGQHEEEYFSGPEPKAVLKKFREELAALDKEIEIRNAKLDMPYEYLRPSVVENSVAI
Summary of the method: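 Xylenol orange–ferric complex formation, read as the 573 nm to 405 nm absorbance ratio, tracks product from 50 uM arachidonic acid turned over for 30 min at RT. Enzyme is 40 nM ALOX15, pH 7.5 HEPES buffer, compound-preincubated 15 min.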
For `COc1ccc(N2CC3CCC(C2)N3Cc2ccc(-c3cccnc3)cc2)cc1`, the “activity change, negative = inhibition” value was -22%.
In the case of `O=C1NC(=NC2CCCC2)C2(CCCN([S+](=O)([O-])c3cccc(C(F)(F)F)c3)C2)N1c1cc(F)cc(F)c1` (stereo not drawn), the “activity change, negative = inhibition” value is reported as -2.92%.
`COc1ccc(CNc2ncnc3c2CN(C2CCNC2)C(=O)CN3C)cc1OC` (stereo not drawn) was tested, and the “activity change, negative = inhibition” value was -20.1%.
In the case of `COc1ccc(CN2CCC3(CC(c4cccc(C(F)(F)F)c4)=NO3)C2)cc1` (stereo not drawn), the “activity change, negative = inhibition” value is reported as -15.6%.
For `CN1CC(=O)N(C2CCCNCC2)Cc2c(NCCCO)ncnc21` (stereo not drawn), the “activity change, negative = inhibition” value was -13% [at 146 µM].
With `COc1cc(OC(F)(F)F)ccc1C(=O)NCc1nnc2n1C(C(=O)O)CC2` (stereo not drawn) the “activity change, negative = inhibition” value was -7.17%.
For `CNCc1cccc(Oc2ccccc2)c1`, the “activity change, negative = inhibition” value was -15.4% [at 146 µM].
With `CCC(=O)N1Cc2ccccc2CC2(CCCN(CC3CCNC3)C2)C1` (stereo not drawn) the “activity change, negative = inhibition” value was -19.7% [at 146 µM].
For `CCc1ccc(S(=O)(=O)c2nnn3c2nc(NCc2ccc(F)cc2)c2ccccc23)cc1`, the “activity change, negative = inhibition” value was -5.83%.
With `COc1ccc(CC(=O)N2Cc3ccccc3CC3(CCN(CC4CCNC4)C3)C2)cc1` (stereo not drawn) the “activity change, negative = inhibition” value was 8.23%.
For `CCCC(=O)N1Cc2ccccc2CC2(CCN(Cc3ccc(O)cc3)C2)C1` (stereo not drawn), the “activity change, negative = inhibition” value was 3.88%.
With `O=C1NCc2ccccc2CC12CCN(C/C=C/c1ccccc1)CC2` the “activity change, negative = inhibition” value was -24.6% [at 146 µM].
In the case of `CC(C)CCN1CCn2c(nn(-c3ccc(Cl)cc3)c2=O)C1`, the “activity change, negative = inhibition” value is reported as -11.9% [at 146 µM].
With `O=C(c1cc(C2CC2)nc2onc(C3CCCNC3)c12)N1CCC(F)CC1` (stereo not drawn) the “activity change, negative = inhibition” value was 5.09%.
With `N#Cc1cccnc1-c1ccc(C(=O)O)cc1` the “activity change, negative = inhibition” value was -24.7% [at 146 µM].
In the case of `Cc1ccc(C(=O)N2CCn3c(nnc3C3CCNCC3)C2)cc1`, the “activity change, negative = inhibition” value is reported as -0.421% [at 146 µM].
With `CN1CC(=O)N(C2CCNCC2)Cc2c1ncnc2N(C)Cc1ccc(F)cc1` the “activity change, negative = inhibition” value was -13.5%.
With `C[S+](=O)([O-])N1Cc2ccccc2CC2(CCCCN2CC2CCNCC2)C1` (stereo not drawn) the “activity change, negative = inhibition” value was -4.91%.

From PubChem BioAssay AID1671192 (National Center for Advancing Translational Sciences (NCATS), 2021)
Further: 0% is about no effect.
